In the library only some 12% were active in any assay of this set; here they are far more common.
BAZ2B block = qHTS Assay for Inhibitors of BAZ2B. AlphaScreen BAZ2B-H3K14Ac peptide displacement. Potency, µM (highest dose often 114 µM), without a hit: at the highest dose activity change, negative = inhibition, hits mostly inhibitors. hit rate 4.4% among 360,000. AID 504333, 2011; also: % is scaled to controls: 0 for no effect and ±100 for the full control effect; nearly all actives have a fitted effect of over 60% in size
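Compounds, titrated to a top concentration of 110 uM, were incubated 30 min at room temperature with preformed BAZ2B/acetyl-K14 H3 peptide complex (50 nM each). Proximity signal was measured by AlphaScreen after 20 min with beads.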
JMJD2A Tudor inh = qHTS Assay for Inhibitors of JMJD2A-Tudor Domain. AlphaScreen JMJD2A-Tudor / H3K4me3 peptide binding. AID 504339, 2011. hit rate 4.4% among 390,000. Potency, µM (series often up to 114 µM), without a hit: at the top dose activity change, negative = inhibition, usual class: inhibitors; also: % is scaled to controls: 0 for no effect and ±100 for the full control effect; nearly all actives have a fitted effect of over 50% in size
PLK1 PBD inh = qHTS for Inhibitors of PLK1-PDB (polo-like kinase 1 - polo-box domain): Primary Screen. Serine/threonine-protein kinase PLK1 (Homo sapiens), P53350. Plk1 PBD binding of FITC phosphopeptide, fluorescence polarization. Potency, µM, for inactives: max response, negative = inhibition, hits mostly inhibitors. hit rate 2.8% among 360,000. AID 720504, 2013; also: series mostly up to about 57 µM; % is scaled to controls: 0 for no effect and ±100 for the full control effect; nearly all actives have a fitted effect of over 65% in size
G9a block = qHTS Assay for Inhibitors of Histone Lysine Methyltransferase G9a; hit rate 8.8% among 350,000; AID 504332, 2011; Potency, µM (top dose mostly 102 µM), without a hit: top-dose activity, negative = inhibition, hits mostly inhibitors; G9a H3K9 monomethylation, AlphaScreen, 2 h; Histone-lysine N-methyltransferase EHMT2 (Homo sapiens), Q96KQ7; also: % is scaled to controls: 0 for no effect and ±100 for the full control effect; nearly all actives have a fitted effect of over 75% in size
Target sequence (Q96KQ7 913-1193 limits assumed): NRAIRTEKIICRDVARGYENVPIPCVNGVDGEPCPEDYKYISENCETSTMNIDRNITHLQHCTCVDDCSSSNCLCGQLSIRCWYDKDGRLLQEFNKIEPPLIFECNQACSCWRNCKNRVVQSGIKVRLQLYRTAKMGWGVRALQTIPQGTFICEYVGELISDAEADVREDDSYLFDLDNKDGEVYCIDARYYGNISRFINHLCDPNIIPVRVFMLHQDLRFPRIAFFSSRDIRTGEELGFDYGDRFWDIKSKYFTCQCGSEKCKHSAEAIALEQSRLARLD
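Methyltransferase reactions run at room temperature for 2 h (20 nM enzyme, 500 nM biotin-H3K9 peptide, 20 uM SAM) after a 15 min compound preincubation; product detected by AlphaScreen beads and anti-H3K9me1 antibody.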
HP1b binding inh = HTS for Inhibitors of HP1-beta Chromodomain Interactions with Methylated Histone Tails | Chromobox protein homolog 1 (Homo sapiens), P83916 | AlphaScreen HP1-beta / biotin-H3K9me3 peptide binding | Potency, µM (doses to about 114 µM), for inactives: top-dose activity change, negative = inhibition, hits mostly inhibitors | hit rate 0.56% among 390,000; also: nearly all actives have a fitted effect of over 70% in size
Target sequence (P83916 whole entry, looked up): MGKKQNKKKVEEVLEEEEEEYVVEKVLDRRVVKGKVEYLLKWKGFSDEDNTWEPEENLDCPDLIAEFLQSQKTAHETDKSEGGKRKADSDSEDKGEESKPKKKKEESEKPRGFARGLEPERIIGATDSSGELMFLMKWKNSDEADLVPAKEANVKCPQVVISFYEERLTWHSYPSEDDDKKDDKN
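HP1-beta protein (50 nM final) preincubated 30 min at room temperature with biotinylated H3(1-18)K9me3 peptide (50 nM) in PBS pH 7.4, 0.01% Tween-20, then compound added for 30 min. AlphaScreen streptavidin donor/nickel chelate acceptor beads (10 ug/mL final), 30 min dark, luminescence read.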
Sfp inh = qHTS Assay for Inhibitors of Bacillus subtilis Sfp phosphopantetheinyl transferase (PPTase). 4'-phosphopantetheinyl transferase ffp (Bacillus subtilis), Q9F4F7. Biochemical Sfp PPTase activity, qHTS. Potency, µM, for the others: largest response in the series, negative = inhibition, hits mostly inhibitors. hit rate 3.5% among 310,000. AID 1490, 2009;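 also: the enzyme is Sfp with the accession as filed and its product quenches rhodamine fluorescence; 0% = enzyme reaction without inhibitor and -100% = no enzyme wells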
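Reaction rates are the 30-min fluorescence difference (ex 525, em 598 nm) in wells containing 15 nM Sfp, 5 uM rhodamine-CoA and 12.5 uM BHQ-2-YbbR at pH 7.6 with 10 mM MgCl2.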
The depositor's hits bear a star; ? = inconclusive; nt = not tested or not shown; [ ] = another dose, or the depositor's remark. Calls follow the shape of the dose curve; as a rule, active = well fitted curve in the direction sought with a large enough effect; inconclusive = small, poorly fitted or top-dose-only effect, or another doubt; inactive = no such curve, though single readings can be large; an effect the other way counts as inactive or inconclusive. Potency is read from the fitted curve at half-maximal effect.

SMILES | BAZ2B block | JMJD2A Tudor inh | PLK1 PBD inh | G9a block | HP1b binding inh | Sfp inh
CCCc1cnc2c(c1SCC(=O)Nc1ccc(C)c(Cl)c1)c(=O)n(C)c(=O)n2C | -29% | 2% | nt | -45%[59 µM] | 1% | nt
OC(CNCCC1C=Nc2ccccc21)Cn1c2ccc(Cl)cc2c2cc(Cl)ccc21 (configuration not stated) | 40µM* | 40µM* | -9% | ? | ? | 11µM*
O=C(CN1C(=O)c2ccccc2C1=O)Nc1nnc(C2CCCO2)s1 (configuration not stated) | -15% | -7% | -11% | 45µM* | 16% | -13%
CCOc1cccc(/C=N/NS(=O)(=O)c2ccc(C)c([N+](=O)[O-])c2)c1O | nt | -26% | 30µM* | ? | 17% | 56µM*
Cc1ccc(C(C)C)c(OCCNC(=S)Nc2cccc3ccccc23)c1 | -14% | -24% | 4% | 22%[12.7 µM] | 13% | 8%
Cc1cccc(-n2nnc(-c3nc(-c4cccs4)no3)c2N)c1C | 0% | 22% | nt | 9%[59 µM] | 44% | nt
CC(C)C(NC(=O)/C(=C\c1ccco1)NC(=O)c1ccco1)C(=O)O (configuration not stated) | -21% | ? | -10% | 40µM* | 33% | -5%
Cc1ccc2cc(C(c3nnnn3C(C)(C)C)N3CCCC3)c(=O)[nH]c2c1C (configuration not stated) | -29% | nt | nt | 32µM* | nt | 45µM*
COc1ccc(C(=O)NCC23C=CC(O2)C2C(=O)N(Cc4ccccc4)C(=O)C23)cc1 (configuration not stated) | -6% | -11% | -3% | ? | 44% | ?
O=C(NNC(=O)c1cccnc1SCc1cccc([N+](=O)[O-])c1)c1cccnc1 | -1% | 8% | -2% | 35µM* | 50% | 2%
COc1cccc(NC(=O)CSc2nnc3ccc(-c4ccncc4)nn23)c1 | -2% | -11% | -8% | -4%[2.33 µM] | 40% | nt
CCCN(CC(=O)Nc1ccc(F)c(F)c1F)C(=O)C1=COCCO1 | -10% | 3% | -3% | 56µM* | 38% | nt
Cc1ccc(CNC(=O)CNC(=O)c2ccco2)cc1 | -8% | -1% | -10% | 2%[12.7 µM] | 12% | 6%
COC(=O)c1ccccc1NC(=O)CSc1nc(C)cc(C)n1 | -16% | -1% | -12% | -4% | 49% | -15%
O=C(O)c1cccc(NS(=O)(=O)c2ccc3c(c2)C(=O)c2ccccc2C3=O)c1 | ? | -11% | -6% | nt | 23% | -10%
COc1ccc(NS(=O)(=O)c2cc3c4c(c2)C(C)C(=O)N4CCC3)cc1 (configuration not stated) | -11% | -6% | 1% | 16% | 32% | 19%
COC(=O)c1cc2oc3ccccc3c2n1CC(=O)Nc1cc(OC)cc(OC)c1 | -2% | -11% | nt | -5%[59 µM] | 3% | nt
C[C@H]1COC(=O)[C@H](Cc2ccccc2)NC(=O)[C@@H](C)COC(=O)[C@H](Cc2ccccc2)NC1=O | nt | nt | nt | nt | nt | 7%
O=C(Nc1ccc(N2CCOCC2)c(Cl)c1)c1ccc(Cl)cc1 | -33% | -29% | -2% | -21%[59 µM] | 3% | -5%
O=C(NCC(c1ccco1)N1CCc2ccccc21)C(=O)Nc1ccc(F)cc1F (configuration not stated) | -35% | -24% | 2% | -28%[0.501 µM] | -7% | nt
COc1ccc(C(=O)/C=C/c2cccc(OCc3ccccc3)c2)cc1CSCC(=O)O | 45µM* | 50µM* | 21µM* | nt | -31% | -20%
O=C(O)c1c[nH]c2ccc([N+](=O)[O-])cc2c1=O | nt | 79µM* | 3% | nt | 0% | nt
COc1ccc(CNC(=O)c2nc(S(=O)(=O)Cc3ccccc3)ncc2Cl)cc1 | -37% | -1% | 24µM* | ? | 27% | -23%
NS(=O)(=O)c1cccc(NC(=O)c2cccs2)c1 | -2% | -24%[11.4 µM] | 13µM* | 3%[12.7 µM] | -10% | 6%
CCN(c1ccc(NC(=O)COC(=O)c2cc3ccccc3oc2=O)cc1)C(C)C | 32µM* | 28µM* | -5% | 22µM* | ? | 4%
SMILES | BAZ2B block | JMJD2A Tudor inh | PLK1 PBD inh | G9a block | HP1b binding inh | Sfp inh
Cc1ccc(/C=C/S(=O)(=O)NCC(=O)OCC(=O)Nc2ccc(C(N)=O)cc2)cc1 | 5% | -14% | -5% | 45µM* | 22% | nt
O=C(Cc1ccc([N+](=O)[O-])cc1)c1c(O)cc(O)cc1O | -28% | -35% | -13% | 50µM* | 10% | 13%
COc1cc(OC)cc(C(=O)Nc2cccc(-c3cn4ccsc4n3)c2)c1 | 71µM* | ? | nt | -24%[59 µM] | 0%[57 µM] | nt
CCc1ccc(NC(=O)CC2C(=O)N(c3ccc(Cl)cc3)C(=O)N2Cc2ccco2)cc1 (configuration not stated) | -13% | -29% | nt | ? | -2% | nt
O=C(Nc1cccc2cccnc12)c1ccccc1[N+](=O)[O-] | 2%[57.1 µM] | -11% | nt | -35%[59 µM] | 20% | nt
Cc1ccc(-n2c(COc3ccccc3)nnc2SCC(=O)O)cc1 | nt | nt | 0% | nt | nt | nt
O=c1[nH]c(NNC(=S)NCc2ccccc2)nc2c1C1(CCCCC1)Cc1ccccc1-2 | ? | ? | ? | 20µM* | ? | -14%
COc1ccc(C(=O)NCC(=O)N2CCC(Cc3ccccc3)CC2)cc1OC | 8% | -17% | -9% | 1% | -1% | nt
CCC(c1n[nH]c(=S)n1-c1ccccc1)N(C)C (configuration not stated) | -23% | 32µM* | -4% | 8.9µM* | 26% | -8%
COc1ccc2c(c1)OC[C@H]1[C@H]2N2C(=O)CN(Cc3ccccc3)C(=O)[C@@]2(C)[C@H]1c1ccccc1 | nt | -20% | -18% | nt | 67% | nt
CCCN1CNc2c(c(=O)[nH]c(=S)n2CCC)C1 | nt | -24% | nt | nt | 20% | nt
COc1cc(OC)cc(C2=Nn3c(nnc3-c3cccc(OC)c3)SC2)c1 | nt | -23% | nt | nt | nt | -3%
CN1CCc2nc3sc(C(=O)NCc4ccccc4)c(N)c3cc2C1 | ? | -13% | -19% | 11µM* | 24% | -27%
